# The sample as a whole holds a higher share of hits than the screen did.
# Methyltransferases = Primary Screen for Target Class Profiling of Small Molecule Inhibitors of Methyltransferases. hit rate 3.9% among 25,000. purified enzyme, MTase-Glo SAH luminescence; stronger effect = lower value. calls only at 40 µM; call rule not given here
#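 Each enzyme was reacted with SAM and its substrate, with compounds tested once at 40 uM; SAH formed was read by MTase-Glo luminescence.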
# MTase-Glo ctr = Counterscreen for Target Class Profiling of Small Molecule Inhibitors of Methyltransferases. shares compounds with Methyltransferases. MTase-Glo coupled enzymes, SAH conversion luminescence, no MTase. Potency, µM (top dose mostly 57.3 µM), for the others: at the top dose activity change, negative = inhibition, usual class: inhibitors. hit rate 6% among 180; active = well fitted inhibition curve with a large enough effect; note: potency is the fitted concentration of half-maximal effect
# * marks the source's active call; other numbers are inactive results; i = inactive; + = active, no number; [ ] = dose if it differs, or a comment. % is set by controls: 0 for no effect and ±100 for the full control effect.
SMILES,Methyltransferases,others
O=C(CCCc1nnc2n3nc(-c4ccccc4)nc3c3ccccc3n12)NCc1ccccc1,i,
CN1C(=O)c2cc(C(=O)NCCN3CCCC3)nn2CC1(C)C(=O)NC1CCCCC1 (stereo not drawn),i,
CCCN(C)C(=O)Cn1c(C)ccc(NS(=O)(=O)c2ccc(C)cc2)c1=O,i,
Cc1nn2c(N3CCC(O)C3)cc(-c3ccccc3)nc2c1C (stereo not drawn),i,
O=C(NC1CCCN(c2cc(N3CCCC3)ncn2)C1)c1ccco1 (stereo not drawn),i,
CNC(=O)[C@H]1C[C@H](Oc2ccccc2)CN1Cc1cn(C)c2ccc(OC)cc12,i,
Cc1ccc2c(c1)c(C(=O)N[C@H](c1cnn(C)c1)C1CC(O)C1)nn2C (stereo partly drawn),i,
CC1CCN(C(=O)CCc2nnc3n(Cc4ccc(Cl)cc4)c(=O)c4ccccc4n23)CC1,i,
CCCCc1nc2c3ccccc3n(CC(=O)N3CCN(c4ccccc4OC)CC3)c(=O)n2n1,i,
CC1=C(CC/C(C)=C/C(=O)O)[C@@]2(C)CCCC(C)(C)C2CC1=O (stereo partly drawn),i,
Cn1cc(-c2cc3c(ccn3Cc3ccncc3)c(N3CCOCC3)n2)cn1,+,MTase-Glo ctr=-3%[85.7 µM]
O=C(Nc1ccc2c(N3CCOCC3)ncnc2c1)c1cccc(Cl)c1,+,MTase-Glo ctr=-1%
CC1CCN(S(=O)(=O)c2cccc3c2C(=O)c2ccccc2C3=O)CC1,i,
CCC(C)NC(=O)c1ccc2c(=O)n(C(C)C)c3nn(CC(=O)c4ccc(OC)cc4)c(=O)n3c2c1 (stereo not drawn),i,
O=C(CN1C(=O)C2(CCCCC2)C1c1ccccc1)NCCc1c[nH]c2ccccc12 (stereo not drawn),i,
COc1ccc(C(=O)Cn2nc3n(CCc4ccccc4)c(=O)c4ccccc4n3c2=O)cc1OC,i,
Cc1ccc(CN2CC(=O)N(Cc3ccccc3)c3ccccc3S2(=O)=O)cc1,i,
CC1(C(=O)NC2CCCCCC2)Cn2c(cc3occc32)C(=O)N1C1CCCCCC1 (stereo not drawn),i,
Cc1ccc(N2CCN(C(=O)Cn3c(=O)oc4cc(S(=O)(=O)N5CCCC5)ccc43)CC2C)cc1 (stereo not drawn),i,
COc1ccc([C@@]2(O)c3c(ccc4c3OC(C)(CCC=C(C)C)C=C4)NC(=O)[C@@H]2OC)cc1 (stereo partly drawn),i,
C=C(C)C(=O)OC1CC(CO)CCC/C(CO)=C/C2OC(=O)C(=C)C21 (stereo not drawn),i,
COc1ccc(NC(=O)N[C@H]2C[C@@H](C(=O)N[C@@H](Cc3cccs3)C(N)=O)N(C(=O)CSC)C2)cc1,i,
Cc1cc(-c2nc3ccncc3[nH]2)c(C)[nH]1,+,MTase-Glo ctr=-3%[114 µM]
COCCn1c(C)cnc1CCNC(=O)Cn1nc(C(F)(F)F)cc1C,i,
Cc1ccc(-c2ccc(N)nc2)c2cccnc12,+,MTase-Glo ctr=-6%
SMILES,Methyltransferases,others
CCOC(=O)c1cc2n(n1)CC(C)(C(=O)NC1CCCCCC1)N(Cc1cccc(OC)c1)C2=O (stereo not drawn),i,
COc1ccc(NC(=O)c2nc3sccn3c2-c2ccncc2)cc1,i,
O=C(NC1CC1)C1CCc2nnc(-c3cccnc3)n21 (stereo not drawn),i,
O=c1c2ccccc2n2c(-c3cccc(F)c3)nnc2n1Cc1ccccc1,i,
CC(=O)N1CCn2c(nn(-c3ccncc3)c2=O)C1,i,
c1ccc(Cn2cc(CN3CCN(c4ccncc4)CC3)c(-c3cc4ccccc4o3)n2)cc1,+,MTase-Glo ctr=5%
CCCCNC(=O)C1CCc2sc(C(=O)N3CCCCC3)cc2C1 (stereo not drawn),i,
COc1ccc(CNc2cc3c(cn2)CN(C)CCN3)cc1OC,+,MTase-Glo ctr=0%[85.7 µM]
CN(Cc1cccs1)Cc1cccn1C,i,
COc1cc(/C=C(\C#N)C(=O)Nc2nnc(C(F)(F)F)s2)ccc1OCc1ccc(C(F)(F)F)cc1C(F)(F)F,i,
CCOC(=O)C1CCN(C(=O)c2ccc3nccn3c2)CC1,i,
NCCS,i,
COc1ccc(-c2cc(C(=O)NCc3cccnc3)c3c(c2)N(C)CCO3)cc1OC,+,MTase-Glo ctr=5%[85.7 µM]
CC(C)(C(=O)O)c1cnc(N2CC[C@H](CO)[C@H](O)C2)nc1N1CCOCC1,i,
CCOCCCNC(=O)C1c2c(n(C)c3ccccc23)SCC(=O)N1c1ccc(OC)cc1 (stereo not drawn),i,
COCC(=O)N1CC(C(=O)N2CCCCC2)[C@H](c2ccncc2)C1 (stereo partly drawn),i,
CC(=O)OCC1OC(O[C@H]2CC[C@@]3(C)C(CC[C@]4(C)C3CC=C3[C@@H]5CC(C)(C)CC[C@]5(C(=O)O)CC[C@]34C)[C@]2(C)CO)C(O)C(O)C1OC1OC(C)C(O)C(OC2OCC(O)C(O)C2O)C1O (stereo partly drawn),i,
COCCCNC(=O)C1(C)Cn2nc(-c3ccccc3)cc2C(=O)N1c1ccc(F)cc1 (stereo not drawn),i,
COC(=O)c1ccc([C@@H]2Nc3c(Cl)cccc3[C@@H]3C=CC[C@@H]32)cc1,i,
Cn1c(=O)c2ccnn2c2ccc(C(=O)NCC3CCN(Cc4ccccc4F)CC3)cc21,+,MTase-Glo ctr=0%
CCc1cc2c(cc3n2CC(C)(C(=O)NC2CCC(C)CC2)N(Cc2ccccc2F)C3=O)s1 (stereo not drawn),i,
COc1ccc(-c2cnc3[nH]cc(CC(=O)Nc4ccc(C(F)(F)F)cc4)c3c2)cc1,i,
Cn1c(COc2cccc(CN3CCCC3)c2Cl)nnc1C1CC(N)C1 (stereo not drawn),+,MTase-Glo ctr=-5%
COc1cc(NC(=O)Cn2nc3n(CCC(C)C)c(=O)c4ccccc4n3c2=O)cc(OC)c1,i,
Cc1ccc2nc(CN(C)C(=O)C3CCC(=O)N(C4CCCCCC4)C3)[nH]c2c1 (stereo not drawn),+,MTase-Glo ctr=-1%
SMILES,Methyltransferases,others
COc1cccc(CNc2nc3c(-c4cccc(Br)c4)nnn3c3ccccc23)c1,i,
CCn1nnc2c(N3CCOCC3)nc(-c3ccc(NC(=O)Nc4ccc(C(=O)N5CCN(C)CC5)cc4)cc3)nc21,+,
CC1(C(=O)NC2CCCCC2)Cn2c(cc3sccc32)C(=O)N1Cc1ccccc1Cl (stereo not drawn),i,
C1=C(c2nc(-c3ccncc3)cc3c2ccn3Cc2cccnc2)CCOC1,+,MTase-Glo ctr=1%[85.7 µM]
Cc1ccccc1CNC(=O)c1cc2cn(C(C)C)cc2s1,i,
COc1ccc(CN2C[C@@H](CO)[C@H](c3ccncc3)C2)c(OC)c1,+,MTase-Glo ctr=4%
O=C(OCc1ccccc1)N1CCC2(CC1)C(=O)NN=C2C1CC1,i,
CCn1cc(NC(=S)Nc2cc(Cl)ccc2OC)c(C(N)=O)n1,i,
CCC(NC(C)C)C(O)c1ccc(O)c(O)c1 (stereo not drawn),i,
COC(=O)C1=CO[C@@H](O[C@@H]2O[C@H](CO)[C@@H](O)[C@H](O)[C@H]2O)[C@H]2[C@@H]1C=C[C@]21C=C([C@H](C)OC(=O)/C=C/c2ccc(O)cc2)C(=O)O1,i,
CC(C)CNC(=O)c1ccc2c(=O)n(CC(C)C)c3nn(Cc4cccc(F)c4)c(=O)n3c2c1,i,
